Screens from PubChem BioAssay.
FAS-TE inh: blocks the thioesterase domain of human fatty acid synthase. P49327. recombinant FAS-TE, OMFH fluorogenic substrate, fluorescence endpoint. inhibition, % at 15 µM. 0.67% of 360,000 active;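 active = compounds whose normalised, plate-corrected inhibition of enzyme fluorescence in the single-dose primary screen is 50% or more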;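 also: 0% = DMSO with enzyme and 100% = substrate without enzyme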
Target sequence (P49327 whole entry, looked up, the tested form may be a part): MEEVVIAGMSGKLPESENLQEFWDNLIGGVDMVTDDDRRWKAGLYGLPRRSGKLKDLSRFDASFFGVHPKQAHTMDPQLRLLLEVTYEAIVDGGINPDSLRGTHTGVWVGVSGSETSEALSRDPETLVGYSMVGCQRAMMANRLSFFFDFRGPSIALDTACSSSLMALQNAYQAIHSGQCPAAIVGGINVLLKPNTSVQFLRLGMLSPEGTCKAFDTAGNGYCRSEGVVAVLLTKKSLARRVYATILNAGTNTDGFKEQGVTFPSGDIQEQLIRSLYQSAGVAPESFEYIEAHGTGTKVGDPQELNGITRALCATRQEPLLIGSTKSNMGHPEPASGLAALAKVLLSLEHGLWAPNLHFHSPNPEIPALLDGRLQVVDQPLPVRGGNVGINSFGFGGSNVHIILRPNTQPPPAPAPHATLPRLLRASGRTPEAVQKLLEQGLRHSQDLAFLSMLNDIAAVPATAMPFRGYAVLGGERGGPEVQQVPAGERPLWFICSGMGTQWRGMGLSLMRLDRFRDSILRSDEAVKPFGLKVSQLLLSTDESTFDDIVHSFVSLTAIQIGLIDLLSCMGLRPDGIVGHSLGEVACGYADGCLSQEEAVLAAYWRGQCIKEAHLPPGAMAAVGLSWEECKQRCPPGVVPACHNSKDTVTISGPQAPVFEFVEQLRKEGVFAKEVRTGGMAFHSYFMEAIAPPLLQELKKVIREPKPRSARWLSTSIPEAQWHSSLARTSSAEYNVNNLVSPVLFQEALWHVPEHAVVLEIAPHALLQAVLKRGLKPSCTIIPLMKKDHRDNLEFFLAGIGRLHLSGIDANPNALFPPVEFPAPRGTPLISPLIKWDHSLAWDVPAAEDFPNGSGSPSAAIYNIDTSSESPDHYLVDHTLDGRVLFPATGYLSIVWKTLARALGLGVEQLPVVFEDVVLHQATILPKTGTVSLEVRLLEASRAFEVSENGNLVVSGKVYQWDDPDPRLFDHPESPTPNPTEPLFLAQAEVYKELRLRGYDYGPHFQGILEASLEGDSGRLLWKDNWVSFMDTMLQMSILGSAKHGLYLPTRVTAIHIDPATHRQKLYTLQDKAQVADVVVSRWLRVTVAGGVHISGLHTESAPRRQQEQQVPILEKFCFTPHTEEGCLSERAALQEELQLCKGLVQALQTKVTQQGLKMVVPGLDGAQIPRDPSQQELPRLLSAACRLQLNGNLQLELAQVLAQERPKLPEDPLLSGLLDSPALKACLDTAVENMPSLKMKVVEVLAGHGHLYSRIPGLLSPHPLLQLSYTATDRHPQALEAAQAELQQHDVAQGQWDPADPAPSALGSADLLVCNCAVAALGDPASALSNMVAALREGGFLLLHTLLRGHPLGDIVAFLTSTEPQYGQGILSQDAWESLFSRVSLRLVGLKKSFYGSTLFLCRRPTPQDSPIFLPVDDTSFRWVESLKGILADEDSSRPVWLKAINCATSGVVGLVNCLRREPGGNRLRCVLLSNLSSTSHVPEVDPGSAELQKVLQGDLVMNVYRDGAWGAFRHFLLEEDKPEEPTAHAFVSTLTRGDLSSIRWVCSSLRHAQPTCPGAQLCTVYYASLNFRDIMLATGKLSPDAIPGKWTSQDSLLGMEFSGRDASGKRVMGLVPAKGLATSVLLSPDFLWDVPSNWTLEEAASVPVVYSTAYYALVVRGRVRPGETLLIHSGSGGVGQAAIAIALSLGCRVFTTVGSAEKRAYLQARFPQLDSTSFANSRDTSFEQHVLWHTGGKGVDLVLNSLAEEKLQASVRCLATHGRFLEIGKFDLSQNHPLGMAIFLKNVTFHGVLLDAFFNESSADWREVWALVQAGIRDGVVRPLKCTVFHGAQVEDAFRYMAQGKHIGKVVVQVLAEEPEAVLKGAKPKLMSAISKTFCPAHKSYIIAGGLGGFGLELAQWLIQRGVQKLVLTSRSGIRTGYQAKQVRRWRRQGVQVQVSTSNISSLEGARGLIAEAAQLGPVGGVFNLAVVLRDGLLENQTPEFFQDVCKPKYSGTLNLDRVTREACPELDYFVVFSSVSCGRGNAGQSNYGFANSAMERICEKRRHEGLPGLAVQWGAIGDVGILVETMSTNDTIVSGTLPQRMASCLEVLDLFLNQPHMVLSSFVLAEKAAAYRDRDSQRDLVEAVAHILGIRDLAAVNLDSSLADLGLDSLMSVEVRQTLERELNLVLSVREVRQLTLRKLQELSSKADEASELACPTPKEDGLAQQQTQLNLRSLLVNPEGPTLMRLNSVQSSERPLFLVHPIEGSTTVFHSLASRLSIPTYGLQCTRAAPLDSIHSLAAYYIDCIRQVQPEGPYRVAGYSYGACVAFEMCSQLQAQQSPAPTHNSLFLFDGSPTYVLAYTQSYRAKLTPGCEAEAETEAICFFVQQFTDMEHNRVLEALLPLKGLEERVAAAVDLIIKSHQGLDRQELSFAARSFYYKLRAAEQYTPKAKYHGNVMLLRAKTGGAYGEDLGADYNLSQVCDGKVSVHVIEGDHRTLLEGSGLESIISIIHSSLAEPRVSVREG
beta cell repl: MIN6 beta-cell proliferation induction. 0.29% of 330,000 active. MIN6 cells proliferation, ATPlite luminescence, 48 h; cells starved in 0.2% serum; 100% = growth in 10% serum. proliferation, % at 10 µM. AID 2380;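 active = compounds whose signal lies at least 3.5 SD above the mean of all wells on their plate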;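 also: 0% = DMSO-treated cells in low-serum medium and 100% = 10% serum control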
H9c2 TAG inh: inhibitors of triacylglycerol accumulation. H9c2 cells, Nile Red lipid (TAG) fluorescence; cells loaded with 200 µM oleic acid. 0.66% of 230,000 active. inhibition, % at 12.5 µM;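 active = pattern-corrected inhibition of lipid staining of at least 50% with the nuclear-stain viability signal not falling by more than 50%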;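 also: 0% = DMSO wells and 100% = triacsin C control wells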
Cardio protect: protects H9c2 cardiomyocytes from peroxide injury; 0.63% of 360,000 active; protection from H2O2 cell death, % at 20 µM; H2O2 injury protection, ATPLite, 2 h; AID 588492;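 active = compounds giving at least 50% protection of heart cells from peroxide-induced death in the single-dose screen, raw or plate-pattern-corrected value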;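 also: 0% = DMSO wells with peroxide and 100% = DMSO wells without peroxide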
Calpain2 inh: calpain II (pig) inhibition; purified calpain II, fluorogenic peptide substrate, 30 min; 0.37% of 220,000 active; inhibition, % at 16 µM;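 active = inhibition above about 50%, limit read from the data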
aDG glyco up: increases alpha dystroglycan glycosylation. 0.22% of 360,000 active. Pro5-aDG cells, alpha-DG glycosylation AlphaScreen (IIH6); 0% Pro5, 100% B10-LARGE cell signal. activation, % at 10 µM;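 active = activation of at least 8% versus controls, or a plate z-score of at least 8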;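 also: Pro5 are CHO cells carrying HIG-tagged alpha-DG that lacks glycosylation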
FAS-TE inh conf: confirmation of human fatty acid synthase thioesterase inhibitors. shares compounds with FAS-TE inh. recombinant FAS-TE, OMFH fluorogenic substrate, fluorescence. inhibition, % at 15 µM. 45% of 2,300 active. AID 624325;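 active = compounds inhibiting the enzyme by at least 50% at 15 µM in any one of the replicates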;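 also: 0% = enzyme with DMSO only and 100% = wells lacking enzyme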
The depositor's hits bear a star; nt = not tested or not shown. An excerpt weighted towards active compounds, which were near 2.3% of everything screened.

SMILES	FAS-TE inh	beta cell repl	H9c2 TAG inh	Cardio protect	Calpain2 inh	aDG glyco up	FAS-TE inh conf
C[C@]12c3[nH]c4cc(-c5ccco5)ccc4c3CCN1C(=O)[C@@H](CC(=O)NCCCn1ccnc1)C[C@@H]2C(=O)N1CCCCC1	-14	nt	6	1	nt	0	nt
Cn1cc(CN2CCN(c3ncccn3)CC2)c(-c2cccc(Cl)c2)n1	7	1	-17	14	-29	0	nt
COC(=O)c1ccc2c(=O)n(-c3ccccc3)c(SCN3C(=O)c4ccccc4C3=O)nc2c1	62*	0	nt	-4	-51	0	3
NC(=O)C1CCN(CC(=O)Nc2nc(-c3ccccc3)cs2)CC1	-7	1	nt	-3	nt	0	nt
Cn1c(=O)cc(OCCCC(=O)NCCC2=CCCCC2)c2ccccc21	3	-3	19	7	-15	0	nt
CCCOc1ccc(N2C(=O)CC(SC(=N)N3N=C(c4ccccc4)CC3c3ccccc3)C2=O)cc1 (centres undefined)	69*	-6	45	-6	-245	2	15
CSc1ccccc1CNC(=O)C1(C)CCCN1CC(C)C (centres undefined)	-4	nt	-8	-3	nt	0	nt
Cc1ccc(CN2CC(=O)N3[C@H]4c5cc(C)ccc5OC[C@@H]4[C@H](c4ccccc4)[C@]3(C)C2=O)cc1	52*	-6	-7	-2	nt	0	9
COC1=CC(=O)C(O)=C(CCCCCCC/C=C/CCCCCCCC2=C(O)C(=O)C=C(OC)C2=O)C1=O	42	-6	nt	31	nt	0	nt
Cc1nn(-c2ccccc2)c(Cl)c1C(=O)Nc1nnc(C2CCCCC2)s1	13	-4	15	-3	-17	0	nt
O=C(O)CC(NC(=O)C(c1ccccc1)c1ccccc1)c1cccc([N+](=O)[O-])c1 (centres undefined)	52*	-3	-5	-4	-4	0	64*
CSc1nc(C(=O)N2CCCC(N3CCN(c4ccccc4C)CC3)C2)cs1 (centres undefined)	1	1	2	-4	nt	0	nt
O=C(Nc1nnc(-c2ccc(F)cc2)o1)c1cccc([N+](=O)[O-])c1	56*	-6	5	17	-46	6	54*
COc1ccc(-c2csc3nc(-c4ccc(C)cc4)oc(=O)c23)cc1OC	7	-6	nt	-4	-35	0	nt
Cc1ccc2c(c1)c1c(c(=O)n(-c3ccccc3C)c(=O)n1CC(=O)NCC1CCCO1)n2C (centres undefined)	-2	10	nt	-2	nt	0	nt
O=C(COc1ccc([N+](=O)[O-])cc1)N1CCc2ccccc2C1	70*	-3	nt	-3	nt	0	83*
COc1cccc(OCCOc2ccc(/C=C3/SC(=S)NC3=O)cc2)c1	68*	nt	nt	-18	nt	0	40
COC(=O)c1cc(C(=O)OCC(=O)NCc2cccs2)cc([N+](=O)[O-])c1	64*	4	9	2	nt	0	45
COc1cc(-c2nc(C(=O)NC3CCCCC3)cc3c2[nH]c2ccccc23)cc(OC)c1OC	84*	-6	nt	-3	nt	1	10
CCOc1ccc(S(=O)(=O)Nc2ccc(C(=O)N/N=C/c3c(C)nn(-c4ccccc4)c3N3CCCC3)cc2)cc1	55*	-3	-16	-3	-69	0	0
COc1ccccc1NS(=O)(=O)c1cccc(C(=O)N/N=C/c2c(C)nn(-c3ccccc3)c2N2CCCC2)c1	62*	-5	nt	23	-102	1	15
CN(C(=O)c1cccc(NC(=O)Cc2ccc(NC(=O)C3CCN(S(=O)(=O)c4cccc([N+](=O)[O-])c4)CC3)cc2)c1)C1CCCCC1	52*	nt	-6	-12	nt	0	25
Cc1c(C(c2ccccc2)c2c(C)n(C)n(-c3ccccc3)c2=O)c(=O)n(-c2ccccc2)n1C	-4	-2	-5	-5	nt	0	nt
COC(=O)[C@@]12CCCCN1[C@H](c1ccc(-c3ccc(Cl)c(Cl)c3)c(OC)c1)[C@H]1C(=O)N(C)C(=O)[C@H]12	60*	-6	20	-10	nt	0	17
O=C(CCc1c[nH]c2ccccc12)N1CCCCCCC1	-2	8	-10	-6	nt	0	nt
SMILES	FAS-TE inh	beta cell repl	H9c2 TAG inh	Cardio protect	Calpain2 inh	aDG glyco up	FAS-TE inh conf
COc1cccc(NC(=O)C2CCCN(S(=O)(=O)c3cccc4cccnc34)C2)c1 (centres undefined)	-2	1	10	-9	4	0	nt
Cc1cc(NC(=O)C(C)Sc2nc(-c3cccs3)nc3ccccc23)no1 (centres undefined)	4	-5	21	14	nt	0	nt
COc1ccc([N+](=O)[O-])cc1NC(=O)C(C)NNC(=O)c1cccc([N+](=O)[O-])c1 (centres undefined)	56*	-1	1	9	nt	0	53*
O=C1C=CN2CCCCC2CC1 (centres undefined)	-12	-5	-20	-17	nt	0	nt
CCOc1ccccc1NC(=O)c1nc(S(=O)(=O)Cc2cccc(C)c2)ncc1Cl	58*	-7	nt	-20	nt	0	48*
CC(=O)Nc1ccc(/C=C/c2nc3ccccc3o2)cc1	1	-3	nt	-5	nt	0	nt
Cc1ccc(N2C(=O)[C@@H]3[C@H](C2=O)C2c4ccccc4C=NN2[C@@H]3C(=O)c2ccc(Cl)cc2)cc1 (some centres undefined)	82*	-2	nt	-6	-25	0	0
O=C(OCCN1C(=O)c2ccccc2C1=O)c1ccccc1	8	-3	5	2	-21	0	nt
COc1cc2c(cc1OC)C1CCN3C(=O)CCC3N1CC2 (centres undefined)	-7	nt	8	13	nt	2	nt
O=C(O)c1ccccc1NS(=O)(=O)c1ccc(NN=Cc2ccc(F)cc2)c([N+](=O)[O-])c1	57*	-6	-10	-9	nt	0	71*
O=C(c1cc(-c2cccs2)nc2ccccc12)N1CCN(c2ccccc2)CC1	50*	-3	-7	5	-15	0	21
COc1ccc([C@@H]2[C@@H]3C(=O)N(C(C)(C)C)C(=O)[C@@H]3[C@]3(Cc4ccc(Cl)cc4)C(=O)N(c4ccc(C)cc4)C(=O)N23)cc1	92*	-8	nt	-3	nt	1	39
Cc1onc(-c2ccccc2)c1-c1csc(N/N=C/c2ccccc2Cl)n1	27	-6	21	-13	1	0	nt
COc1ccc([N+](=O)[O-])cc1NC(=O)CC1SC(=Nc2cccc(C)c2C)N(/N=C/c2cccc(OC)c2OC)C1=O (centres undefined)	87*	-2	22	-1	-73	-1	8
